Screening results (PubChem BioAssay)
tim23-1 inh: growth inhibitors of tim23-1 mutant yeast, primary screen, luminescence, uHTS; S. cerevisiae tim23-1 growth, BacTiter-Glo luminescence, 24 h; 330,000 tested, 1.3% active; inhibition, % at 20 µM; AID 463212, 2010;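 active = growth inhibition of the mutant yeast at or above 50%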;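 note: temperature-sensitive mutant grown at 25 °C; plate controls were DMSO-treated mutant yeast for no effect and medium wells lacking yeast for full effect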
PfHsp90 yeast 2: growth inhibition of PfHsp90-expressing yeast, primary screen, antimalarial PfHsp90 inhibitor project, S. cerevisiae, BacTiter-Glo luminescence, single point, set 2; BacTiter-Glo ATP, 48 h; yeast lacking PDR1 and PDR3 efflux regulators; inhibition, % at 9.4 µM; 310,000 tested, 0.32% active; AID 504621, 2011;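 active = every replicate shows inhibition above about 80%, whatever the replicate mean, limit read from the data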;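 note: 0% = DMSO neutral controls and 100% = 20 µM radicicol positive controls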
SUMO Mot1 rescue: yeast Mot1-301 growth rescue at high temperature, primary screen, SUMOylation pathway inhibitor project, S. cerevisiae, ATP luminescence, 38.5C. 320,000 tested, 1% active. growth rescue, % at 18.8 µM. S. cerevisiae Mot1-301 growth rescue; percent above DMSO median, 100 means doubled. AID 2716, 2010;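 active = every valid replicate shows activation above 250% relative to neutral control wells; inactive = the rest, any valid replicate at or below 250%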;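 note: OY570 slx delta 5 strain wells were the positive control but not used for scaling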
TIM10 inh: growth inhibitors of isogenic TIM10 control yeast, primary screen, counter-screen for tim10-1 yeast inhibitor project, luminescence, uHTS; 330,000 tested, 1.4% active; inhibition, % at 10 µM; S. cerevisiae TIM10 strain growth, BacTiter-Glo luminescence, 24 h;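 active = inhibition of 40% or more at the single tested concentration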;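 note: wild-type TIM10 isogenic control strain grown at permissive 25 °C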
tim10-1 inh: growth inhibitors of tim10-1 mutant yeast, primary screen, luminescence, uHTS; inhibition, % at 20 µM; S. cerevisiae tim10-1 ts strain growth, BacTiter-Glo, 24 h; 330,000 tested, 2.2% active;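 active = inhibition of at least 40%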;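 note: mutant grown at 25 °C; 0% = DMSO wells with yeast and 100% = wells holding no yeast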
tim10-1 conf: growth inhibitors of tim10-1 mutant yeast, confirmation, single concentration, luminescence, S. cerevisiae | shares compounds with tim10-1 inh | 7,400 tested, 56% active | S. cerevisiae tim10-1 ts strain growth, BacTiter-Glo, 24 h | AID 463213, 2010 | inhibition, % at 20 µM;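 active = inhibition of yeast growth at or above a set limit in either of two repeat tests at 20 µM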;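 note: tim10-1 mutant grown at permissive 25 °C to find synthetic lethal compounds; 0% = DMSO yeast wells and 100% = medium wells without yeast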
* = called active by the depositor; . = not tested or not shown. Compounds with a hit are over-represented: about 4.4% of the library has one in this group of screens.

SMILES	tim23-1 inh	PfHsp90 yeast 2	SUMO Mot1 rescue	TIM10 inh	tim10-1 inh	tim10-1 conf
CCNc1nc(C#N)nc2c1ncn2-c1cc(F)cc(F)c1	19	1	-3	10	20	.
O=C(c1cc(-c2ccccc2Cl)nc2ccccc12)N1CCC1	4	-7	1	0	10	.
CC(OC(=O)Cn1cnc2c1c(=O)n(C)c(=O)n2C)C(=O)c1ccccc1 (centres undefined)	-5	.	1	-5	-1	.
Cc1[nH]nc(-c2ccc(OCc3cnn(-c4ccccc4)c3)cc2O)c1Oc1ccc(F)cc1	0	18	183	-9	-11	.
O=C(Nc1ccccc1)c1cc(S(=O)(=O)NCc2ccncc2)ccc1Cl	11	-36	-21	6	7	.
Brc1ccc(Oc2nnnn2-c2ccccc2)cc1	48	-12	5	10	44*	35*
CCN(CC)S(=O)(=O)c1ccc(N2CC(C(=O)NCCc3c[nH]c4ccccc34)CC2=O)cc1 (centres undefined)	10	-2	.	-1	3	.
CC(=O)N1CCN(C(c2ccccc2)c2ccccc2)CC1	0	-3	.	3	12	.
O=c1[nH]c(CN2CCN(S(=O)(=O)c3ccc(Cl)cc3)CC2)nc2cc(Cl)ccc12	38	3	28	23	48*	31*
C(=N\Nc1cc(N2CCCCC2)ncn1)/c1ccco1	19	-15	8	-13	-7	.
CCCCNC(=S)Nc1ccc(C(F)(F)F)cc1	47	-13	41	21	54*	31*
COc1ccc(Cl)cc1NC(=O)CN(C)C(=O)c1cc(C)oc1C	18	-13	3	4	6	.
CCCNC(=O)C12CCC(C)(c3nc4cc(C)c(C)cc4nc31)C2(C)C (centres undefined)	41	21	133	22	42*	26
COC(C/C=C/C(=O)COCc1ccccc1)OC	41	16	.	34	46*	41*
O=C(Cn1c(O)c(/C=C2\C=Nc3ccc(Br)cc32)sc1=O)N1CCCC1	40	-14	184	34	52*	30
Cc1ccc(S(=O)(=O)NC2=NCN(CC(=O)O)CN2)cc1	0	29	-1	4	6	.
Cc1nn(Cc2ccc(Cl)cc2)c(C)c1NC(=O)Cn1nc([N+](=O)[O-])c(Cl)c1C	23	-55	7	10	14	.
COc1ccc(S(=O)(=O)N2CCOC23CCN(S(=O)(=O)c2ccc(C)cc2)CC3)cc1	47	4	-11	19	46*	28
COc1ccc(-n2ncc(S(=O)(=O)c3ccccc3)c2-c2ccc(Cl)cc2)cc1	32	36	-21	3	41*	25
CCOC(=O)c1c(NC(=O)CN2C(=O)NC(C)(c3ccc(OC(F)F)cc3)C2=O)sc(C)c1C (centres undefined)	22	2	-20	18	43*	27
Cc1c(C(=O)c2ccc(N(C)C)cc2)c2ccccn2c1CCC#N	16	-6	6	20	40*	12
Cc1[nH]c2ccccc2c1C(=O)C(=O)NC1CC1	3	-34	-15	6	-11	.
Cc1ccc(F)c([C@H]2[C@@H]3C=CCC[C@@]3(C)C(=O)N2Cc2ccccc2)c1	47	.	-20	40	45*	42*
COc1ccc(-c2nn(-c3ccccc3)cc2/C=N/O)cc1OC	27	-12	-7	18	21	.
Cn1c(=O)n(C)c2cc(N3CCCCC3)c(NC(=O)c3cccc(Cl)c3)cc21	32	-32	-8	3	42*	-15
Cc1ccc(Nc2c(-c3ccccc3O)nc3cnccn23)cc1	47	-2	725	14	40*	27
